RGS12 GoLoco inh = RGS12 GoLoco-Gai1 interaction inhibition; 230,000 tested, 0.44% active; Potency, µM (series often up to 61.6 µM), hits mostly inhibitors; Gai1:RGS12 GoLoco peptide FP, rhodamine, 10 min; P63096; active means well fitted inhibition curve with a large enough effect, not every such curve was filed as active; inactive means no such curve, though single readings can be large or run the other way; further: nearly all actives have a fitted effect of over 30% in size
Tau fibril FP = inhibitors of human tau fibril formation. P10636. K18 P301L tau heparin fibrillization, Alexa594 FP, 6 h. Potency, µM (doses to about 57.7 µM), hits mostly inhibitors. 280,000 tested, 0.39% active. AID 1468; further: nearly all actives have a fitted effect of over 55% in size
Target sequence (P10636 561-689 P618L limits assumed): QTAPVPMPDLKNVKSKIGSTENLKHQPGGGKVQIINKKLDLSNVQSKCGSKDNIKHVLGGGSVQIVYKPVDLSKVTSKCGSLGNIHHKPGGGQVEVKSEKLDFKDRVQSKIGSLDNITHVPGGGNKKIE
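Read-out: fluorescence polarization of Alexa 594-labeled tau (0.24 uM), 555 nm excitation, 632 nm emission. Mixtures held 15 uM unlabeled K18 P301L, compound and 20 uM heparin, pH 7 acetate buffer, incubated 6 hr at 37 C.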
TRb SRC2 PPI = disrupts binding of human TR beta to SRC2; P10828; TRbeta-SRC2 peptide binding, fluorescence polarization; receptor liganded with 1 µM T3; 280,000 tested, 0.065% active; Potency, µM (titrated, usually from 106 µM), usual class: inhibitors; further: nearly all actives have a fitted effect of over 50% in size
Target sequence (P10828 whole entry, looked up): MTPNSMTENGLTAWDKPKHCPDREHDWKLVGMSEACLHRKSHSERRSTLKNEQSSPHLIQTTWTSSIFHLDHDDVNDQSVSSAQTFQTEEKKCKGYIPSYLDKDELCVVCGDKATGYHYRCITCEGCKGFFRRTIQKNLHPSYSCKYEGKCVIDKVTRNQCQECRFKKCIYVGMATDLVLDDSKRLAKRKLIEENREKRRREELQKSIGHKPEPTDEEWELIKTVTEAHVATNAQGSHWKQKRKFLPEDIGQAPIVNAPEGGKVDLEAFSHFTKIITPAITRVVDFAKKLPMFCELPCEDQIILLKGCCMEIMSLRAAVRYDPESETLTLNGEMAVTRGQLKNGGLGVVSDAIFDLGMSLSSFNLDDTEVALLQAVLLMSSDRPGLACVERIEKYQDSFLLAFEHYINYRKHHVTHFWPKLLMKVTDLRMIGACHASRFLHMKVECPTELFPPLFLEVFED
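Polarization signal, normalized between peptide-alone and full complex controls, measured compound effects on T3-liganded human TRb LBD (0.6 uM) binding 20 nM Texas Red SRC2 peptide after 5 hr.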
Tau ThT inhib = inhibitors of human tau fibril formation, thioflavin T binding; recombinant tau K18 P301L, heparin-induced fibrillization, ThT fluorescence; P10636; Potency, µM (doses to about 57.4 µM), most hits filed as inhibitors; 270,000 tested, 2.1% active; AID 1460; further: nearly all actives have a fitted effect of over 55% in size
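Aggregation was driven by heparin (20 uM final) acting on recombinant tau […] bearing P301L in 100 mM sodium acetate pH 7; fibrils were detected with Thioflavin T.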
TR SRC2 fluor cs = Texas Red fluorescence interference in TRb-SRC2 counter-screen; AID 1479; Potency, µM (highest dose often 106 µM); TRb/SRC2 Texas Red total fluorescence interference; 280,000 tested, 0.29% active; active means well fitted curve in either direction with a large enough effect; inconclusive means small, poorly fitted or top-dose-only effect
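Human TRβ ligand-binding domain (0.6 uM) and Texas Red SRC2 peptide (20 nM) in Tris buffer with 1 uM T3 and 5% DMSO were incubated with pinned compound for 5 hr at ambient temperature. Total fluorescence was computed as S + 2P (555/632 nm).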
Tau fluor cs = counter-screen for tau fibril formation inhibitors | tau K18 P301L Alexa594 fluorescence, heparin fibrillization | Potency, µM (titrated, usually from 57.7 µM) | 280,000 tested, 0.93% active; further: nearly all actives have a fitted effect of over 55% in size
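Human tau K18 P301L (15 uM unlabeled, 0.24 uM Alexa 594-labeled) in 100 mM sodium acetate pH 7 with 20 uM heparin, 6 hr at 37 C. ThT 30 uM added, 1 hr ambient; Alexa 594 FP and total fluorescence read at 555/632 nm.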
Numbers stand for hits; n = inactive; u = inconclusive; x = no result shown; [ ] = dose if it differs, or a comment. Rows were chosen to be rich in hits. Some 3.1% of all compounds tested hit in one or more screens of this group. Unless noted, the call rests on the fitted dose curve; in most records, active means well fitted curve in the direction sought with a large enough effect; inconclusive means small, poorly fitted or top-dose-only effect, or another doubt; inactive means no such curve, though single readings can be large; an effect the other way counts as inactive or inconclusive.

SMILES | RGS12 GoLoco inh | Tau fibril FP | TRb SRC2 PPI | Tau ThT inhib | TR SRC2 fluor cs | Tau fluor cs
CC(NC(=O)c1ccccc1)C(=O)N/N=C/c1ccccc1 (centres undefined) | n | n | n | n | n | n
CCn1c(O)c(/C=C2\C=NN=C2c2ccccc2)sc1=S | n | u | n | x | n | u
Cc1cc(C)n2c(Nc3ccc(Cl)cc3)c(-c3ccsc3)nc2n1 | x | n | n | n | 1122µM[quencher] | n
COc1ccc(C2CC(=O)c3cnc4c(-c5ccccc5)c(C)nn4c3C2)c(OC)c1 (centres undefined) | x | n | n | n | n | n
S=C(NCc1cccs1)Nc1cc(Cl)cc(Cl)c1 | n | 18µM | n | n | n | u
COc1ccc(S(=O)(=O)n2ccc(C)n2)cc1C | n | n | n | n | n | n
COc1ccc(Nc2ccc3c(c2)=NC2(CCCCC2)[N+]=3[O-])cc1 | n | u | u | 4.47µM | n | u
Cc1cccc(-n2ncc3c(Nc4ccc(Oc5ccc(Cl)cc5)cc4)ncnc32)c1 | x | 13µM | n | n | n | 4µM[quencher]
CC[n+]1c(/C=C/c2c[nH]c3ccccc23)ccc2cc(C)ccc21 | n | u | n | 2µM | n | 1.3µM[fluorescent]
Cc1sc2ccc3sccc3c2[n+]1C | n | u | n | 25µM | n | n
COC(=O)N1CCC[C@@]2(CCN(C(c3ccccc3)c3ccccc3)C2)C1 | n | x | x | x | x | x
Cc1ccc(C(=O)Nc2nc(=O)n(C(=O)c3ccccc3C)s2)cc1 | n | u | n | 14µM | n | n
O=c1[nH]c(=O)c2nnc(N/N=C/c3ccccc3F)nc2[nH]1 | n | n | n | x | n | n
Fc1ccc(/C=C\c2nccc3c2[nH]c2ccccc23)cc1 | n | n | n | u | n | u
CN(C)C=NC(=O)c1cc(C(=O)c2ccc(C(C)(C)C)cc2)c[nH]1 | n | n | n | n | n | n
Nc1c(C(=O)Nc2ccc(Br)cc2)sc2nc(-c3ccncc3)ccc12 | x | n | n | u | n | u
O=C1C(=Cc2ccco2)C(=O)c2ccccc21 | n | u | n | 12.6µM | n | u
Cc1cc(C)n2[nH]c(=O)c(N=Nc3ccccc3)c2n1 | n | n | n | u | n | n
CCOc1ccc(C(=O)NC(=S)Nc2ccc(N3CCCCC3)cc2)cc1[N+](=O)[O-] | n | n | n | 3.55µM | n | u
Cc1cccc(CSc2nc3c(c(-c4cccs4)c2C#N)CN(C)CC3)c1 | n | n | n | 16µM | n | 25µM[quencher]
Cc1cccc(NC(=O)COc2ccc(/C=C\c3[nH]c(=O)[nH]c(=O)c3[N+](=O)[O-])cc2)c1 | n | n | n | 10µM | n | n
Oc1cccc(/C=N/Nc2cc(N3CCCC3)nc(N3CCCC3)n2)c1 | n | n | n | u | n | 15.8µM[quencher]
O=C1/C(=C\c2ccco2)SC(=S)N1c1ccc(O)cc1 | n | n | n | 17.8µM | n | u
CCCCCOc1ccc(CSCCNC(=S)Nc2ccccc2)cc1 | n | 13µM | n | n | n | u
CC1CCc2nc3ccc(S(=O)(=O)N4CCC(C(=O)NCc5ccccc5Cl)CC4)cc3c(C(=O)O)c2C1 (centres undefined) | x | n | n | n | 20µM[quencher] | n
SMILES | RGS12 GoLoco inh | Tau fibril FP | TRb SRC2 PPI | Tau ThT inhib | TR SRC2 fluor cs | Tau fluor cs
O=C(CCNC(=O)c1ccccc1)N=Nc1c(O)[nH]c2ccccc12 | n | n | n | n | n | n
O=[N+]([O-])c1cc(F)c2cccnc2c1O | n | u | n | 7.94µM | u | n
Cc1ccc(C(=O)Nc2cccc([N+](=O)[O-])c2)cc1S(=O)(=O)Nc1ccc(NC(=O)c2ccccc2)cc1 | n | u | n | n | n | 4.5µM[quencher]
CCc1ccc(CNC(=O)CCn2nc(C)c3c(C)n(-c4ccccc4)nc3c2=O)cc1 | x | n | n | n | n | n
Cc1nc2c(c3c1[nH]c1ccccc13)C(=O)CC(C)(C)C2 | n | n | n | n | n | u
Nc1ccc(N2CCN(c3ccc(Cl)c(Cl)c3)CC2)cc1 | n | n | n | 16µM | n | u
O=C(Nc1ccc(S(=O)(=O)N2CCOCC2)cc1)c1cc(-c2cc(Cl)ccc2O)n[nH]1 | n | u | n | u | n | u
Cc1ncc(/C=C2\C(=O)Nc3ccccc32)[nH]1 | n | n | n | 16µM | n | n
O=[N+]([O-])c1cc(Cl)c2cccnc2c1O | n | n | n | 10µM | n | n
CC(C)C(=O)N(Cc1ccc(F)cc1)Cc1nc2ccccc2c(=O)[nH]1 | n | n | n | n | n | n
Cc1ccc(-c2nc(N)sc2-c2ccc(C)cc2)cc1 | n | n | n | u | n | 14.1µM[quencher]
CC(=O)Nc1cc(C(=O)c2ccccc2)ccc1N1CCOCC1 | n | n | n | n | n | n
O=C1NN(c2ccc(F)c(Cl)c2)C(=O)/C1=C\c1cccc(OC(=O)c2cccs2)c1 | n | n | n | 20µM | n | u
CC(=O)Nc1ccc(N2CCCCC2)cc1 | n | n | n | n | n | n
CC(C)C(C(=O)O)N1C(=O)/C(=C/c2cccn2C)SC1=S (centres undefined) | n | n | n | u | n | n
Cc1ccc(-n2cc(-c3ccccc3)nc2S(=O)(=O)CC(=O)Nc2ccc(F)cc2)cc1 | x | u | n | n | n | u
CC(C)C(=O)N1CCN(c2ccc(NC(=O)c3ccc(Br)o3)cc2)CC1 | n | n | n | u | n | n
CCCCOc1ccc(C(=O)Nc2ccc(N3CCN(C(C)=O)CC3)cc2)cc1 | n | u | n | u | n | n
Nc1c2c(nc3ccc(Br)cc13)N(Cc1ccccc1)CC2 | n | n | n | u | n | u
COc1ccc(C(=O)CSC2=C(C#N)C3(CCCCC3)C(C#N)=C(N)N2)cc1 | x | n | n | n | n | u
Nc1ccc(N2CCN(c3ccc(F)cc3)CC2)cc1 | n | n | n | 13µM | n | u
CC(=O)N[C@@H](C(=O)O)C(C)(C)SN=O | n | u | n | 28µM | n | n
Cc1ccccc1NC(=O)CSc1nnc(-c2ccco2)c(-c2ccco2)n1 | n | 8.9µM | n | 7.9µM | n | u
Cc1[nH]c2ccccc2c1C(=O)CCl | n | n | n | n | n | n
Cc1ccc(C(=O)c2no[n+]([O-])c2C(=O)c2ccc(C)cc2)cc1 | n | u | n | 14.1µM | n | n
O=C(NNC(=S)Nc1ccc(Cl)c(Cl)c1)c1cccc([N+](=O)[O-])c1 | n | u | n | x | n | 1.8µM[quencher]
CC1(C)OC(C)(C)/C(=C/Nc2ccc(O)cc2)C1=O | n | u | n | 14.1µM | n | u

High-throughput results from PubChem.
